Test results from PubChem BioAssay AID1159580 (chemical genetic matrix, 2015).
Several values for one entry are separate records, joined by “and”; a condition that tells them apart may be missing. Equal entries are not always repeated. About 2,000 (36%) of roughly 5,500 compounds were called active. Not shown: some 18% with an inconclusive outcome. Cut-off read from the data, not from the text of the source: active = normalized growth mostly below about 0.91 (no sharp cut-off); inconclusive = no clear call, values can overlap the other calls; inactive = mostly above about 0.92. The list shows a part of the results.

Experiment: chemical genetic growth profiling, strain panel (AID 1159580);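 note: tested at 20 µM; growth read once vehicle control cultures reached saturation at 30 °C; 1 = growth at the plate median or of vehicle wells; lower values mean less growth of the strain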
Conditions: growth OD

Measured: normalized growth

CN=C(NC#N)NCCSCc1nc[nH]c1C
inactive: S. cerevisiae deletion strains, locus YJR075W, strain HOC1, stronger effect = lower value 1.01 | S. cerevisiae deletion strains, locus YKL009W, strain mrt4, stronger effect = lower value 1.03 | S. cerevisiae deletion strains, locus YKL068W, stronger effect = lower value 0.992 | S. cerevisiae deletion strains, locus YKL085W, strain MDH1 (second series), stronger effect = lower value 0.992 | S. cerevisiae deletion strains, locus YKL085W, strain MDH1, stronger effect = lower value 0.992 | S. cerevisiae deletion strains, locus YKL160W, strain elf1, stronger effect = lower value 0.986 | S. cerevisiae deletion strains, locus YKL190W, strain CNB1, stronger effect = lower value 1 | S. cerevisiae deletion strains, locus YKR001C, strain vps1, stronger effect = lower value 0.998 | S. cerevisiae deletion strains, locus YKR026C, strain gcn3, stronger effect = lower value 1 | S. cerevisiae deletion strains, locus YKR091W, strain srl3, stronger effect = lower value 1 | S. cerevisiae deletion strains, locus YLL001W, strain dnm1, stronger effect = lower value 1 | S. cerevisiae deletion strains, locus YLL026W, stronger effect = lower value 0.997 | S. cerevisiae deletion strains, locus YLL041C, strain sdh2, stronger effect = lower value 1 | S. cerevisiae deletion strains, locus YLR027C, strain aat2, stronger effect = lower value 1.01 | S. cerevisiae deletion strains, locus YLR039C, strain RIC1, stronger effect = lower value 1 | S. cerevisiae deletion strains, locus YLR058C, strain SHM2, stronger effect = lower value 0.989 | S. cerevisiae deletion strains, locus YLR102C, strain apc9, stronger effect = lower value 0.985 | S. cerevisiae deletion strains, locus YLR113W, strain HOG1, stronger effect = lower value 1.03 | S. cerevisiae deletion strains, locus YLR221C, strain rsa3, stronger effect = lower value 0.986 | S. cerevisiae deletion strains, locus YLR258W, strain gsy2, stronger effect = lower value 1.02 | S. cerevisiae deletion strains, locus YLR262C, strain YPT6 (second series), stronger effect = lower value 1.01 | S. cerevisiae deletion strains, locus YLR262C, strain YPT6, stronger effect = lower value 1.01 | S. cerevisiae deletion strains, locus YLR268W, strain sec22, stronger effect = lower value 0.955 | S. cerevisiae deletion strains, locus YLR320W, strain mms22, stronger effect = lower value 0.982 | S. cerevisiae deletion strains, locus YLR330W, strain CHS5, stronger effect = lower value 0.991 | S. cerevisiae deletion strains, locus YLR342W, strain FKS1 (second series), stronger effect = lower value 1.01 | S. cerevisiae deletion strains, locus YLR342W, strain FKS1, stronger effect = lower value 1 | S. cerevisiae deletion strains, locus YLR357W, strain rsc2, stronger effect = lower value 0.979 | S. cerevisiae deletion strains, locus YLR370C, strain arc18, stronger effect = lower value 1.01 | S. cerevisiae deletion strains, locus YLR371W, strain rom2, stronger effect = lower value 0.993 | S. cerevisiae deletion strains, locus YLR384C, strain iki3, stronger effect = lower value 0.998 | S. cerevisiae deletion strains, locus YLR418C, strain cdc73, stronger effect = lower value 1.03 | S. cerevisiae deletion strains, locus YML016C, strain PPZ1, stronger effect = lower value 0.997 | S. cerevisiae deletion strains, locus YML032C, strain rad52, stronger effect = lower value 0.986 | S. cerevisiae deletion strains, locus YML120C, strain ndi1, stronger effect = lower value 0.993 | S. cerevisiae deletion strains, locus YML124C, strain tub3, stronger effect = lower value 0.98 | S. cerevisiae deletion strains, locus YMR058W, strain fet3, stronger effect = lower value 1 | S. cerevisiae deletion strains, locus YMR078C, strain ctf18, stronger effect = lower value 0.986 | S. cerevisiae deletion strains, locus YMR125W, strain sto1, stronger effect = lower value 0.996 | S. cerevisiae deletion strains, locus YMR129W, stronger effect = lower value 1 | S. cerevisiae deletion strains, locus YMR205C, strain PFK2, stronger effect = lower value 0.994 | S. cerevisiae deletion strains, locus YMR223W, strain ubp8, stronger effect = lower value 1.02 | S. cerevisiae deletion strains, locus YMR231W, strain pep5, stronger effect = lower value 0.999 | S. cerevisiae deletion strains, locus YMR263W, strain SAP30, stronger effect = lower value 0.998 | S. cerevisiae deletion strains, locus YMR307W, strain GAS1, stronger effect = lower value 1 | S. cerevisiae deletion strains, locus YNL067W, strain RPL9B, stronger effect = lower value 1 | S. cerevisiae deletion strains, locus YNL071W, strain lat1, stronger effect = lower value 1.01 | S. cerevisiae deletion strains, locus YNL128W, strain TEP1, stronger effect = lower value 0.991 | S. cerevisiae deletion strains, locus YNL153C, strain GIM3, stronger effect = lower value 0.994 and 1.05 | S. cerevisiae deletion strains, locus YNL175C, strain NOP13, stronger effect = lower value 1 | S. cerevisiae deletion strains, locus YNL183C, strain NPR1, stronger effect = lower value 1 | S. cerevisiae deletion strains, locus YNL197C, strain WHI3, stronger effect = lower value 1.02 | S. cerevisiae deletion strains, locus YNL209W, strain ssb2, stronger effect = lower value 1 | S. cerevisiae deletion strains, locus YNL224C, strain SQS1, stronger effect = lower value 0.993 | S. cerevisiae deletion strains, locus YNL233W, strain BNI4, stronger effect = lower value 0.988 | S. cerevisiae deletion strains, locus YNL248C, strain rpa49, stronger effect = lower value 0.996 | S. cerevisiae deletion strains, locus YNL250W, strain rad50, stronger effect = lower value 0.953 | S. cerevisiae deletion strains, locus YNL271C, strain bni1, stronger effect = lower value 0.965 | S. cerevisiae deletion strains, locus YNL298W, strain CLA4, stronger effect = lower value 0.971 | S. cerevisiae deletion strains, locus YNL307C, strain MCK1, stronger effect = lower value 0.996 | S. cerevisiae deletion strains, locus YNL322C, strain KRE1 (second series), stronger effect = lower value 0.989 | S. cerevisiae deletion strains, locus YNL322C, strain KRE1, stronger effect = lower value 1 | S. cerevisiae deletion strains, locus YNR049C, strain mso1, stronger effect = lower value 1 | S. cerevisiae deletion strains, locus YNR052C, strain pop2, stronger effect = lower value 1 | S. cerevisiae deletion strains, locus YOL006C, strain TOP1, stronger effect = lower value 1.01 | S. cerevisiae deletion strains, locus YOL012C, strain htz1 0.875 | S. cerevisiae deletion strains, locus YOL147C, strain pex11, stronger effect = lower value 0.973 | S. cerevisiae deletion strains, locus YOR001W, strain rrp6, stronger effect = lower value 0.999 | S. cerevisiae deletion strains, locus YOR061W, strain CKA2, stronger effect = lower value 0.99 | S. cerevisiae deletion strains, locus YOR069W, strain VPS5, stronger effect = lower value 0.99 | S. cerevisiae deletion strains, locus YOR070C, strain gyp1, stronger effect = lower value 0.996 | S. cerevisiae deletion strains, locus YOR080W, strain dia2, stronger effect = lower value 1 | S. cerevisiae deletion strains, locus YOR083W, strain WHI5 (second series), stronger effect = lower value 1.04 | S. cerevisiae deletion strains, locus YOR083W, strain WHI5, stronger effect = lower value 0.981 | S. cerevisiae deletion strains, locus YOR106W, strain vam3, stronger effect = lower value 0.979 | S. cerevisiae deletion strains, locus YOR136W, strain idh2, stronger effect = lower value 0.994 | S. cerevisiae deletion strains, locus YOR144C, strain elg1, stronger effect = lower value 0.983 | S. cerevisiae deletion strains, locus YOR184W, strain ser1, stronger effect = lower value 0.993 | S. cerevisiae deletion strains, locus YOR231W, strain MKK1, stronger effect = lower value 1.03 | S. cerevisiae deletion strains, locus YOR265W, strain rbl2, stronger effect = lower value 0.999 | S. cerevisiae deletion strains, locus YOR270C, strain vph1, stronger effect = lower value 1.02 | S. cerevisiae deletion strains, locus YOR290C, strain snf2, stronger effect = lower value 0.972 | S. cerevisiae deletion strains, locus YOR316C, strain cot1, stronger effect = lower value 0.991 | S. cerevisiae deletion strains, locus YPL051W, strain arl3, stronger effect = lower value 0.991 | S. cerevisiae deletion strains, locus YPL055C, strain LGE1, stronger effect = lower value 1.05 | S. cerevisiae deletion strains, locus YPL078C, strain atp4, stronger effect = lower value 1.01 | S. cerevisiae deletion strains, locus YPL106C, strain sse1, stronger effect = lower value 0.972 | S. cerevisiae deletion strains, locus YPL240C, strain hsp82, stronger effect = lower value 1 | S. cerevisiae deletion strains, locus YPL241C, strain CIN2, stronger effect = lower value 0.995 and 1.01 | S. cerevisiae deletion strains, locus YPL256C, strain CLN2, stronger effect = lower value 1.06 | S. cerevisiae deletion strains, locus YPR119W, strain clb2, stronger effect = lower value 0.978 | S. cerevisiae deletion strains, locus YPR141C, strain kar3, stronger effect = lower value 0.97 | S. cerevisiae deletion strains, locus YPR163C, strain tif3, stronger effect = lower value 0.984 | S. cerevisiae deletion strains, locus YPR167C, strain met16, stronger effect = lower value 0.986 | S. cerevisiae deletion strains, strain wtn01, stronger effect = lower value 1.01 | S. cerevisiae strains, strain wild type, stronger effect = lower value 0.998
